Screening results (PubChem)
GRK2 aptamer HTS: blocks RNA aptamer binding to human GRK2 | bead flow cytometry, FAM-aptamer displacement from GRK2 | 0.59% of 330,000 active | P25098 | inhibition of aptamer binding, % at 10 µM | AID 488847;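 active = inhibition of aptamer binding above 40%, roughly 3 SD of noise, on plates passing a quality check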;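 note: median bead fluorescence of bound FAM aptamer so fluorescent compounds give negative values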
Efflux pump inh: antifungal efflux pump inhibition, Nile Red retention | 0.44% of 330,000 active | S. cerevisiae Candida pump triplex | inhibition, % at 10 µM;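 active = plate passing quality check with inhibition over a set limit, or well fluorescence over plate mean plus 4 SD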;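 note: Nile Red retained in pooled yeast measured as flow cytometry median fluorescence; higher means more Nile Red kept so more efflux inhibition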
Rtt109 HAT inh: blocks Candida albicans Rtt109/Vps75 acetyltransferase activity; AID 540336; 0.16% of 330,000 active; inhibition, % at 34.9 µM; purified Rtt109/Vps75, ThioGlo CoA-SH fluorescence, 4 h;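 active = inhibition of at least 50% in every replicate; inconclusive = best replicate reaches 50% inhibition but some replicates fall short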
ALR H2O2 inh: inhibitors of human sulfhydryl oxidase ALR; P55789; purified ALR, DTT oxidation, H2O2 HRP-luminol luminescence; inhibition, % (concentration not given with the values); 3.8% of 290,000 active; AID 485317;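 active = mean replicate inhibition above about 79%, with every replicate also reaching it, limit read from the data; inconclusive = only one of the two criteria met; inactive = mean below limit and not every replicate reaching it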
Rce1 inh: inhibitors of yeast Ras-converting enzyme; yeast membranes, quenched prenylated peptide cleavage fluorescence; calls only; 0.27% of 290,000 active; AID 2563;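 active = fall in fluorescence gain of 50% or more versus controls, with final raw signal at or below 3038400; inconclusive = same 50% fall but final raw signal above 3038400; inactive = fall in fluorescence gain under 50%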
HDAC3 inhib: human HDAC3 inhibition; O15379; recombinant HDAC3, fluorogenic peptide/trypsin coupled, fluorescence; inhibition, % at 8.3 µM; 0.15% of 320,000 active; in the data active = inhibition above about 26%, passing the limit was not always enough; inconclusive = no clear call, values can overlap the other calls
Target sequence (O15379 whole entry, looked up): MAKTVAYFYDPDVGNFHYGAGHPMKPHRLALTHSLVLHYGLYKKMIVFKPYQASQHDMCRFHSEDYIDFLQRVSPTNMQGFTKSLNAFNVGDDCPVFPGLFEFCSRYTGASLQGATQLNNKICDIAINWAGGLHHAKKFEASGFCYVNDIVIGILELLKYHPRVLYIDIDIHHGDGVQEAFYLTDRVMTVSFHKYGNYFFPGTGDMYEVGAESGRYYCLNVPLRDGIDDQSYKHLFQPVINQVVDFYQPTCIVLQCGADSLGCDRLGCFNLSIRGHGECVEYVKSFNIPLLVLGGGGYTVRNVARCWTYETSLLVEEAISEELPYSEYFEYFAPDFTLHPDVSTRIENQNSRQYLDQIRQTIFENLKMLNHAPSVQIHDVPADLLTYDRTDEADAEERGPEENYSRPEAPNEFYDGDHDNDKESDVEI
Large screens that a line does not name were inactive. Hits are enriched below; roughly 4.5% of the tested compounds scored in any of these assays.

Cc1cc(C)c(C)c(S(=O)(=O)N2CCN(C(=O)c3ccccc3OCc3c(C)noc3C)CC2)c1C	none (no result: Rce1 inh)
CCCOc1ccc(Cn2c(C)nc([N+](=O)[O-])c2SCC(O)COC)cc1[N+](=O)[O-] (stereo not drawn)	ALR H2O2 inh 99.0
CCC(=O)Nc1cccc(C(=O)c2ccc(C)c(C)c2)c1	none
O=C(O)/C=C/C(O)c1ccc(Cl)cc1 (stereo not drawn)	none (no result: Rce1 inh)
N#C/C(=C\c1ccc(-c2ccc(Br)cc2)o1)C(=O)NCCc1c[nH]c2ccccc12	none
CCOc1ccc(N(CC(=O)N2CCOCC2)S(=O)(=O)c2ccc(Cl)cc2)cc1	none
CCS(=O)(=O)Nc1ccc(-c2cc(-c3ccccc3)c3cc(C)ccc3n2)cc1	ALR H2O2 inh 89
Cc1ccc(CSc2[nH]c(=O)ncc2C)cc1	none
CC(=O)NCCNC(=O)c1ccc(CSc2nc3ccccc3s2)cc1	ALR H2O2 inh 99.2
CC(C)c1ccc(NC2CCCN(C(=O)CN3CCOC3=O)C2)cc1 (stereo not drawn)	none
O=C(NCc1ccncc1)C1COc2ccccc2O1 (stereo not drawn)	none
CCCc1nn(C(=O)c2ccccc2)c2c1C(=O)CC(C)(C)C2	HDAC3 inhib 71.7
COc1ccccc1-c1nc(C#N)c(N2CCN(c3cccc(Cl)c3)CC2)o1	none
O=C(NC1CCCCC1)c1ccc(CS(=O)Cc2ccc(Cl)cc2)o1 (stereo not drawn)	none
Cc1occc1-c1nnc(SCC(=O)NC2CCC(C)CC2)o1 (stereo not drawn)	none (no result: Rce1 inh)
Cc1cc(C)n(CCN(C)C(=O)C2CCC(=O)N(CCN3CCOCC3)C2)n1 (stereo not drawn)	none (no result: Rce1 inh)
COC1=CC(=Cc2c(N)n3nc(CC(=O)N4CCCCC4)sc3nc2=O)C=C(OC)C1=O	none
Cc1ccccc1CN1CCN(C(=O)CC(C)C)CC1	none
O=C(CC1CCCC1)N1CCCC(Nc2cccc(F)c2)C1 (stereo not drawn)	ALR H2O2 inh 92
CCn1nc(C)c(CNC(=O)c2cc(COc3ccccc3SC)on2)c1C	none
N#C/C(=N\Nc1ccc(Cl)c(Cl)c1)C(=O)C1CC1	none
COc1ccc(NC(=O)CSc2nnc(Cc3ccccc3)c(=O)n2N)c(OC)c1	none
CC1CCN(CC(=O)Nc2ccc(N3CCCCCC3)cc2)CC1	ALR H2O2 inh 98.4
C/C(=N\NC(=O)c1cc(O)cc(O)c1)c1ccc(NC(=O)Cc2ccccc2)cc1	GRK2 aptamer HTS 52.0 (no result: HDAC3 inhib)
NC(=O)CSc1nc(O)cc(=O)n1-c1ccccc1	none
NC(=O)c1ccc[n+](Cc2ccccc2)c1	GRK2 aptamer HTS 80.0
COc1ccccc1Nc1c2ccccc2nc2ccccc12	ALR H2O2 inh 99.2
O=C(Nc1ccc(O)cc1)C1CC=CCC1 (stereo not drawn)	ALR H2O2 inh 98.5
Cc1ccc(CNc2ccc3c(c2)ncn3C)cc1	Rtt109 HAT inh inconclusive
Cc1cccc(Oc2ccc(NC(=O)c3ccccc3C(=O)O)cc2)c1	ALR H2O2 inh 98.1
CCN(CC)CCCn1c2c(c(SCC(=O)Nc3ccc(OC(F)(F)F)cc3)nc1=O)CCC2	none
CC(C)(C)c1ccc(Oc2ccc(NC(=O)c3ccccc3C(=O)O)cn2)cc1	ALR H2O2 inh 92.6 (no result: Rtt109 HAT inh)
CCOC(=O)c1ccc(NC(=O)CSc2nc(C)cc(=O)[nH]2)cc1	ALR H2O2 inh 98.8
COC(=O)c1ccccc1C(=O)N1CCC(CCC(=O)NC2CC2)CC1	none
CSc1ccc(/C=C/C(=O)c2c(O)cc(C)oc2=O)cc1	ALR H2O2 inh 97.6
O=C(COC(=O)C1CCCCC1)Nc1ccc(N2CCCCC2)cc1	ALR H2O2 inh 88.2
O=C(CS(=O)(=O)c1ccccc1)Nc1ccc(Cl)cn1	none
Cc1oc(-c2ccc(Cl)cc2)nc1CS(=O)CC(=O)NC1CCCCC1 (stereo not drawn)	ALR H2O2 inh 97
Cc1cc(C)c(C(=O)NC2CC(C)(C)Cc3c2cnn3-c2ccccc2)o1 (stereo not drawn)	ALR H2O2 inh 87
Cc1[nH]nc(-c2ccc(O)cc2O)c1-c1nc2ccccc2s1	ALR H2O2 inh 86.5
CCCCCOc1ccc(Br)cc1CSC(=N)N	none (no result: GRK2 aptamer HTS, Efflux pump inh, ALR H2O2 inh, HDAC3 inhib)
CCCN1C(=O)c2cc(C(=O)NC3CCCCCC3)ccc2C1O (stereo not drawn)	ALR H2O2 inh 96.3
Cc1cccc(OCC(=O)NCc2nc(-c3ccccc3)no2)c1	none
COc1cc(/C=C(\C#N)C(=O)Nc2ccc(C(=O)O)cc2)ccc1OC(=O)c1cccc(F)c1	GRK2 aptamer HTS 42
CCN(CC)c1ccc2cc(-c3nnc(-c4ccccc4)o3)c(=O)oc2c1	none
Cc1ccccc1Nc1nc(CSc2nnnn2-c2ccccc2)cs1	ALR H2O2 inh 98
COc1ccccc1N1CCN(C(=O)c2cc(=O)c3ccc(C)cc3o2)CC1	ALR H2O2 inh 99
O=C(O)c1ccc(NS(=O)(=O)/C=C/c2ccccc2)cc1	GRK2 aptamer HTS 55
COc1ccc(OCc2n[nH]c(=S)n2Cc2ccco2)cc1	none
COc1ccc(S(=O)(=O)N(C)C)cc1NC(=O)c1ccc(OCC(=O)N2CCOCC2)c(OC)c1	none (no result: ALR H2O2 inh, HDAC3 inhib)
